# Screening results: PubChem, several laboratories
# GDH-TPI counter-1: counter-screen for M. tuberculosis FBA inhibitors: GDH-TPI coupled enzymes; GDH-TPI coupled enzyme counterscreen, NADH absorbance; inhibition, % at 4.8 µM; 1.2% of 360,000 active; in the data active means inhibition above about 30%;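 further: 0% = DMSO wells and 100% = wells lacking the enzyme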
# FBA Mtb inh: Mtb fructose-bisphosphate aldolase inhibition; purified M. tuberculosis FBA, fluorescence read-out; P9WQA3; inhibition, % at 1 µM; 2.3% of 360,000 active;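 further: 0% = vehicle and 100% = reference inhibitor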
# Target sequence (P9WQA3 whole entry, looked up): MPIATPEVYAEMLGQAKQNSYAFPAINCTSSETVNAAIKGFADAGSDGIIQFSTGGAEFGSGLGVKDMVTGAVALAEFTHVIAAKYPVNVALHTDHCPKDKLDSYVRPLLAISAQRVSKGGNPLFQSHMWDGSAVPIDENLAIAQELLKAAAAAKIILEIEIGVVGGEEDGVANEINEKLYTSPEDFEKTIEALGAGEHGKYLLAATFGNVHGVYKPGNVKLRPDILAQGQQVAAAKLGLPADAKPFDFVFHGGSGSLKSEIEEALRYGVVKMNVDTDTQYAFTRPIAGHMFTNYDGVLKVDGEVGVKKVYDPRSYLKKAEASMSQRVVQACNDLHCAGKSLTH
# CCHF vOTU inh: CCHFV vOTU protease inhibition | inhibition, % at 11.5 µM | AID 651958 | 0.55% of 370,000 active | Pep-AMC fluorescence; in the data active means inhibition above about 30%; further: 0% = vehicle wells with enzyme and 100% = no enzyme wells
# Vc quorum ag: induces V. cholerae light production without autoinducers | V. cholerae BH1578 lux reporter, luminescence, 6 h | activation, % at 18.7 µM | 0.16% of 350,000 active; in the data active means activation mostly above about 9.7%, no sharp cut-off
# Mtb FBA inh conf: confirmation of M. tuberculosis fructose-bisphosphate aldolase inhibitors. AID 651616. shares compounds with FBA Mtb inh. purified M. tuberculosis FBA, fluorescence read-out. inhibition, % at 1 µM. 78% of 5,600 active;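 further: 0% = vehicle wells and 100% = reference inhibitor wells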
# GDH-TPI counter-2: inhibits GDH-TPI coupling enzymes, flagging Mtb FBA hits; 81% of 5,600 active; shares compounds with FBA Mtb inh; GDH-TPI coupled enzyme counterscreen, fluorescence; inhibition, % at 1 µM; in the data active means inhibition above about 10%
# GDH-TPI dose: GDH-TPI dose response counter-screen for Mtb FBA; shares compounds with FBA Mtb inh; GDH-TPI coupled enzyme assay, fluorescence, artifact counterscreen; IC50, µM; 79% of 170 active; AID 652145; call rule not given here
# Active calls of the source: *; i = inactive; / = no result given; + = active, no number. Shown are actives, neighbours in structure and some others; about 3.9% of the full set was active somewhere. Unless noted, no stated cut-off is given here; in the data, active means inhibition above about 27%; inactive means the rest.
SMILES,GDH-TPI counter-1,FBA Mtb inh,CCHF vOTU inh,Vc quorum ag,Mtb FBA inh conf,GDH-TPI counter-2,others
N#CC1=C(C2CC2)CC(c2ccccc2)C(C#N)=C1N (stereo not drawn),8,33*,-29,/,13,-4,GDH-TPI dose=>10
CN(C(=O)c1cccs1)c1ccccc1C(=O)O,8,27*,-11,0,4,3,
COCCCn1c(C(=O)NC2CCCCC2C)cc2c(=O)n3cccc(C)c3nc21 (stereo not drawn),-4,5,-11,i,/,/,
CCCOC(=O)c1cc(-c2ccc(C=O)o2)ccc1Cl,28,97*,10,0,7,-5,
COCC1CCN(C(=O)C2CCC(=O)N(Cc3ccc(Cl)cc3)C2)CC1 (stereo not drawn),5,0,0,-1,/,/,
CC(=O)Nc1ccc(S(=O)(=O)Nc2cccc(-c3nc4ccccc4o3)c2)cc1,4,55*,0,/,58*,53*,
COC(=O)c1ccccc1NC(=S)N1CCOCC1,7,1,3,i,/,/,
CCO[C@@H]1OC(C(=O)N2CCN(Cc3ccc4c(c3)OCO4)CC2)=C[C@H](C2CCCCC2)[C@H]1CCCO,-1,1,19,i,/,/,
COc1ccc(C2NC(=O)c3ccccc3N2)c(OC)c1OC (stereo not drawn),0,77*,-107,-4,75*,65*,
CC(C)c1ccc(NC(=O)CSc2nc3ccsc3c(=O)n2CCC(=O)O)cc1,7,4,14,i,/,/,
COc1cc(-n2c(C)nc3ncn(-c4ccccc4)c3c2=O)cc(OC)c1OC,5,-1,-1,0,/,/,
CCCC1=C([O-])C2N=CC=CC2=[N+](c2ccccn2)C1=O (stereo not drawn),1,-3,11,-2,/,/,
CC(=O)Nc1ccc(NC(=O)Nc2ccccc2)cc1,-5,0,-8,-1,/,/,
COc1ccc(C(O)c2ncc(-c3ccc4ccccc4c3)[nH]2)cc1 (stereo not drawn),5,32*,13,i,+,+,
COC(=O)c1cccc(NS(=O)(=O)c2ccc(NC(C)=O)cc2)c1C,-8,1,-8,/,/,/,
CC(C)(CO)NS(=O)(=O)c1ccc2c(c1)oc(=O)c1cc(S(=O)(=O)NC(C)(C)CO)ccc12,9,81*,7,i,5,-10,
N#Cc1cc2c([nH]c1=O)CCCC2,5,68*,-86,i,97*,91*,
O=C(CCn1nnnc1CN1CCOCC1)N1CCC(c2cccc(Cl)c2)C1 (stereo not drawn),-1,1,-8,i,/,/,
CCOc1ccc(S(=O)(=O)N2CCCCC2)cc1NS(=O)(=O)c1cccs1,3,-2,5,-3,/,/,
CCC(=O)Nc1c(C#N)c2nc3ccccc3nc2n1-c1ccc(C)cc1,11,38*,-52,-2,80*,84*,
COc1ccc(C(=O)N/N=C/c2ccc(OC)c(CSc3ccccn3)c2)cc1,12,0,10,i,/,/,
Nc1ccc2nc(-c3ccc(Cl)cc3)[nH]c2c1,19,87*,-166,0,168*,127*,
O=C(CCC(=O)N1CCN(S(=O)(=O)c2ccc(Cl)cc2)CC1)Nc1ccc(Cl)cc1Cl,3,5,-3,-12,/,/,
C[C@H](NC(=O)c1ccc(Cl)c(S(=O)(=O)N2CCOCC2)c1)c1nc2ccccc2[nH]1,17,5,0,i,/,/,
Cc1ccc(CNS(=O)(=O)c2ccc(-c3cnc(C4CC4)o3)cc2)cc1,1,41*,17,i,40*,25*,
SMILES,GDH-TPI counter-1,FBA Mtb inh,CCHF vOTU inh,Vc quorum ag,Mtb FBA inh conf,GDH-TPI counter-2,others
COc1cc2[nH]c(-c3ccc(C)cc3)cc(=O)c2cc1OC,25,58*,-22,i,+,+,
O=C(COC(=O)Cc1cccs1)Nc1ccccc1Cl,-1,-3,4,0,/,/,
COc1cc(NC(=O)c2cc(Br)cc(C)c2OC)ccc1NC(=O)C(C)C,-4,0,4,-1,/,/,
N#CCC(=O)Nc1ccc(C(=O)NCc2ccccn2)cc1,-1,27*,6,0,114*,72*,
CCOC(=O)Nc1ccc2c(COC(=O)c3ccccc3O)cc(=O)oc2c1,20,56*,-23,-4,38*,32*,
CCN1CCN(c2oc(-c3ccco3)nc2C#N)CC1,10,18,0,i,/,/,
COc1ccc(-c2cn3cc(C)ccc3n2)cc1F,8,37*,-15,0,77*,65*,
COc1ccc(NC(=O)CN(C)CC(=O)N(CC(C)C)c2c(N)n(CC(C)C)c(=O)[nH]c2=O)cc1,-6,2,-4,0,/,/,
Cc1cc(NC(=O)NCc2ccccc2)c(=O)n(Cc2ccc(F)cc2)c1,15,28*,5,i,98*,83*,
COCCNC(=S)N/N=C/c1ccc(N2CCOCC2)cc1,31*,46*,-51,0,+,+,
Cc1ccc(C)c(Cc2c(C)nc3c(C(=O)N4CCOCC4)cnn3c2C)c1,6,62*,-26,1,/,+,
NCC(c1ccccc1)(c1ccccc1)c1ccccc1,-1,-1,5,-1,/,/,
Cc1ccc(S(=O)(=O)NCC(=O)OCc2cc(=O)oc3cc(C)ccc23)cc1,13,3,5,-1,/,/,
CCCN1C(=O)c2ccccc2NC1c1ccc(OC)c(CSc2ccccn2)c1 (stereo not drawn),5,56*,-55,0,140*,105*,
COc1ccc2oc(=O)c(C(=O)n3ccc(C)n3)cc2c1,16,40*,-17,-1,78*,54*,
Cc1ccc(Sc2c([N+](=O)[O-])c(C)nn2C)cc1,9,0,4,0,/,/,
CS(=O)(=O)N1CCCC(C(=O)Nc2ccc(F)cc2F)C1 (stereo not drawn),7,-1,2,i,/,/,
Cc1nnc(SCC(=O)NC(C)(C)C)n1NCc1ccc(N(C)C)cc1,9,44*,-7,0,60*,54*,
Cc1cc(=O)oc2cc(OCC(=O)N3CCN(C(=O)C4COc5ccccc5O4)CC3)ccc12 (stereo not drawn),16,35*,-5,6,+,+,
COc1ccc2[nH]c3c(=O)n(N)c(C)nc3c2c1,10,106*,-83,-1,157*,137*,
CN1c2ccccc2Oc2ccccc21,5,2,4,0,/,/,
Cc1cccn2c(=O)c3cc(C#N)c(=NC(=O)c4cccs4)n(CC(C)C)c3nc12,1,35*,-16,-1,+,190*,
COc1cc(C(=O)Nc2ccc(NC(=O)c3ccccc3)nc2)cc(OC)c1OC,0,1,0,1,/,/,
